Compound activity: PubChem BioAssay, several laboratories
Mtb BioA inh: inhibitors of Mycobacterium tuberculosis BioA enzyme; 360,000 tested, 0.096% active; purified M. tuberculosis BioA enzyme, plate reader; inhibition, % at 9.99 µM; in the data active = inhibition above about 40%
DUSP3 inh: blocks human VHR1 dual specificity phosphatase; recombinant VHR phosphatase, pNPP absorbance; inhibition, % at 13.3 µM; 290,000 tested, 0.52% active; in the data active = inhibition above about 50%
Target sequence (P51452 whole entry, looked up): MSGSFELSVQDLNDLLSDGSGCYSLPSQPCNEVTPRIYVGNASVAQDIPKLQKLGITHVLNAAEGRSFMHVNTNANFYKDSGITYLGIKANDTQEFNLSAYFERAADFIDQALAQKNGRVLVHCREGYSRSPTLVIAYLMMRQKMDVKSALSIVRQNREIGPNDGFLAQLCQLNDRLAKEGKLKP
PfHsp40 rescue: rescue of PfHsp40-mediated yeast toxicity; S. cerevisiae expressing PfHsp40, growth rescue, ATP luminescence; growth rescue, % at 12.5 µM; 340,000 tested, 0.68% active; AID 504582; in the data active = growth rescue above about 28%, passing the limit was not always enough;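 also: yeast W303a lacking pdr1 and pdr3 grown in galactose medium; growth measured after three days at 30 °C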
TcdB GH inh: blocks C. difficile toxin B glycohydrolase activity. inhibition, % at 9.99 µM. TcdB glycohydrolase enzymatic assay, plate reader. P18177. 350,000 tested, 0.24% active; in the data active = inhibition above about 10%
BH1578 lux ind: induces V. cholerae light production without autoinducers. activation, % at 18.7 µM. AID 588436. 350,000 tested, 0.16% active. V. cholerae BH1578 lux reporter, luminescence, 6 h; in the data active = activation mostly above about 9.7%, no sharp cut-off
Y pestis TopoI: Y. pestis Topo-I inhibition via cleavage products. Y. pestis Topo-I cleavage product accumulation, plate reader. activity, % at 10 µM. 360,000 tested, 0.064% active. AID 504884; in the data active = activity above about 50%, passing the limit was not always enough
Numbers stand for hits; n = inactive; u = inconclusive; x = not tested or not shown. A selection: hits, their analogues and other compounds. The true share with any hit is near 1.2%.

SMILES | Mtb BioA inh | DUSP3 inh | PfHsp40 rescue | TcdB GH inh | BH1578 lux ind | Y pestis TopoI
CC(C)Cn1c(=O)n(C)c(=O)c2[nH]cnc21 | n | n | 37 | n | n | n
CCCNC(=O)C[C@H]1CC[C@@H]2[C@@H](COc3ccc(NC(=O)c4ccc5c(c4)OCO5)cc3C(=O)N2C)O1 | n | x | x | 12 | x | x
Nc1ccc(C(=O)OCC(=O)N2CCOCC2)cc1[N+](=O)[O-] | x | n | 47 | n | n | n
CCN(CC)S(=O)(=O)c1ccc(/C(O)=C2/C(=O)C(=O)N(CCOC)C2c2ccccc2)cc1 (stereo not drawn) | n | n | 97 | x | n | n
O=C(NCCc1cccc(Cl)c1)c1ccc(Cl)c([N+](=O)[O-])c1 | x | n | n | 11 | n | n
Cc1cccc(NC(=S)NNC(=O)c2csc3c2CCCC3)c1 | n | n | 141 | x | n | n
COc1ccc(C)cc1N(CC(=O)Nc1ccc(S(=O)(=O)N2CCOCC2)cc1)S(C)(=O)=O | n | n | n | n | n | n
CCCn1nc(C(=O)N2CCN(S(=O)(=O)c3ccc(C)c(C)c3)CC2)c2ccccc2c1=O | n | x | 69 | n | n | n
O=C(NC1CCCc2c1cnn2-c1cc(F)cc(F)c1)c1cc[n+]([O-])cc1 (stereo not drawn) | n | n | n | n | n | n
COc1cc(C)c(Br)cc1S(=O)(=O)NCc1cccs1 | n | 54 | n | n | n | n
CCCc1cc(C(N)=O)c(NC(=O)c2ccoc2C)s1 | n | n | n | n | n | n
O=C(O)CCc1nc2cccnc2n1Cc1ccccc1 | n | n | n | x | n | n
CCNC(=O)C[C@@H]1CC[C@@H]2[C@H](COC[C@H](O)CN2C(=O)C2CCOCC2)O1 | n | x | x | n | x | x
c1ccc2c(-c3c[nH]c4ccccc34)c3ccccc3nc2c1 | n | n | 37.3 | x | n | n
Oc1c(C(Nc2ccccn2)c2ccccn2)ccc2cccnc12 (stereo not drawn) | n | n | 63.3 | n | n | n
COc1ccc(C(=O)NC(=S)NNC(=O)c2ccc(C)cc2)cc1 | x | x | 143 | n | n | n
C[C@H]1CN([C@@H](C)CO)S(=O)(=O)c2ccc(C#Cc3ccccc3)cc2O[C@@H]1CN(C)C | n | x | x | n | x | x
COc1cccc(CN2CCN(C(=O)C3CCC(=O)N(C4CCCC4)C3)CC2)c1 (stereo not drawn) | n | 51.2 | n | n | n | n
O=C(CN1CC[n+]2c(-c3cccs3)csc21)c1ccc(-c2ccccc2)cc1 | x | n | 401 | n | n | n
Cc1ccccc1N1CCN(S(=O)(=O)c2nnc(NC(=O)c3ccc(F)cc3)s2)CC1 | n | n | n | n | n | n
COCc1[nH]nc2c1C(c1ccc(F)cc1)N(c1ccccc1)C2=O (stereo not drawn) | x | x | x | n | x | x
Cc1ccc(-n2nnnc2SC(C)C(=O)NCC(=O)Nc2ccc(F)c(F)c2F)c(C)c1 (stereo not drawn) | x | n | n | x | n | n
COC(=O)c1cn(C)c2ccc(S(=O)(=O)N3CCCC3)cc2c1=O | x | x | n | x | n | n
C/C(CCc1ccccc1)=N\NC(=S)NCCc1ccccc1 | x | 50 | n | n | n | n
COCCNC(=O)C1CCCN(Cc2ccccc2)CC1 (stereo not drawn) | n | x | x | n | n | n
SMILES | Mtb BioA inh | DUSP3 inh | PfHsp40 rescue | TcdB GH inh | BH1578 lux ind | Y pestis TopoI
Nc1ccc(OCCCc2c(N)nc(N)nc2N)cc1 | n | n | 47.8 | 11.8 | n | n
O=C(NC1CCSC1=O)c1ccc(Cl)cc1 (stereo not drawn) | x | 52 | n | n | n | n
CCN1C(=O)[C@H]2[C@@H](c3ccc(C)cc3)N3C(=O)N(c4ccc(C)cc4)C(=O)[C@@]3(CC)[C@H]2C1=O | n | x | n | n | n | n
Cc1cc(NC(c2ccc(Cl)cc2)c2ccc3cccnc3c2O)no1 (stereo not drawn) | n | n | 44.0 | x | n | n
Cc1ccc(NC(=O)Cn2ncc3ccccc32)c(Cl)c1 | n | n | n | n | n | n
CCNc1nc(NCC)nc(SCCOc2ccc(C)cc2)n1 | x | n | n | x | n | n
COc1ccc(CCNC(=O)c2cc(-c3ccccn3)nc3c(Cl)cccc23)cc1OC | x | n | n | n | n | n
COc1ccc2c(c1)OC[C@H]1[C@H]2N2C(=O)c3cc(Cl)ccc3NC(=O)[C@@]2(C)[C@H]1c1ccccc1 | n | x | u | x | n | n
CC(C(=O)OCC(=O)c1c(N)n(C)c(=O)n(C)c1=O)N1C(=O)c2ccccc2C1=O (stereo not drawn) | n | n | n | 14.2 | n | n
COc1ccc(OCC(=O)Nc2ccc(N3CCN(C(=O)c4ccccc4)CC3)c(Cl)c2)cc1 | n | n | 39.3 | n | n | n
Cc1cc(NCCCn2ccnc2)n2nc(-c3ccc(Cl)cc3)cc2n1 | x | n | n | n | n | n
CN(CC(=O)Nc1cccc(F)c1)C(=O)CCC1CCCCC1 | n | x | n | n | n | n
Cc1cc(NS(=O)(=O)c2ccc(NC(=O)CSc3nnc(-c4ccco4)n3Cc3ccco3)cc2)nc(C)n1 | x | n | 54 | x | n | n
Cc1nn(C(C)C(=O)NC2C(=O)N3C(C(=O)O)=C(CSc4nnnn4C)CSC23)cc1Cl (stereo not drawn) | n | n | n | n | 25.2 | n
CC(NC(=O)COc1ccc(N(C)S(=O)(=O)c2ccccc2)cc1)c1ccccc1 (stereo not drawn) | n | n | n | n | n | n
Cc1ccc(CNC(=O)c2ccccc2SCC(=O)NCC2CCCCC2)cc1 | n | 54 | n | x | n | n
CCCCn1cnc2c(SCc3ccccc3Cl)nc(N)nc21 | n | x | n | n | n | n
CCOC(=O)c1sc(NC(=O)c2ccc(S(=O)(=O)N3CCCCC3)cc2)nc1-c1ccccc1 | n | n | n | x | n | n
O=C(CNCc1cccs1)NC12CC3CC(CC(C3)C1)C2 | x | n | n | n | n | n
CCOC(=O)C1CCN(C(=O)Nc2ccc3nccnc3c2)CC1 | n | n | n | x | n | n
CC(C)c1ccc(C(=O)OCC(=O)c2c(N)n(C)c(=O)n(C)c2=O)cc1 | n | x | n | n | n | n
COc1ccc(-n2sc3ccc(F)cc3c2=O)cc1 | n | x | 125 | n | n | n
Cc1cc(C)c(NC(=O)Cn2ncc3ccccc32)c(C)c1 | n | 57 | n | n | n | n
CCn1c(C)nc2cc(C(=O)N/N=C/c3ccc(OC)cc3)ccc21 | x | n | n | n | n | n
C/C(CCc1ccccc1)=N\NC(=O)C1C2CCCCC21 (stereo not drawn) | x | n | n | 11 | n | n
SMILES | Mtb BioA inh | DUSP3 inh | PfHsp40 rescue | TcdB GH inh | BH1578 lux ind | Y pestis TopoI
COC(=O)[C@H](CCSC)NC(=O)Nc1ccc(OC)c(Cl)c1 | n | n | n | x | n | n
CCO/N=C(\C)c1c(O)cc(C(C)C)n(-c2ccccc2)c1=O | x | n | n | x | n | n
CCCNC(=O)N1[C@@H](CO)[C@H](c2ccccc2)C12CN(C(=O)CC)C2 | x | x | x | n | x | x
CCc1ccc(NC(=O)CSc2nc(=O)n(CCCN3CCOCC3)c3c2CCCC3)cc1 | n | x | n | n | n | n
CCC1CCCCN1CCCNC(=O)c1ccc2nc(N3CCC(C)CC3)sc2c1 (stereo not drawn) | n | 51 | n | n | n | n
CC(=O)Nc1ccc2c(c1)C(=O)N(C)[C@H]1CC[C@H](CC(=O)NCC3CC3)O[C@@H]1CO2 | n | x | x | n | x | x
O=C(C[C@@H]1CC[C@@H](NC(=O)C2CCOCC2)[C@H](CO)O1)NCc1ccccc1Cl | n | x | x | n | x | x
